Results on 45 sequences are retold here after the supplement of paper PMC3545927.

This is one part of the list. How many sequences the whole screen found active is unknown.

The target of the assay is furin, P09958. Put plainly: furin cleavage Z-score vs untreated control; higher = more cleavage, active = 3.5 or more, inactive = 1 or less, 8 variable residues between constant flanks. Summed up: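 Read counts from sequencing released DNA gave abundance for each bead-bound 8-mer peptide–cDNA fusion cut by purified furin over 7.5, 15 or 30 min. The cleavage Z-score compares log counts with furin-free reactions after lowess adjustment and median absolute deviation scaling.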
Chain of furin, P09958 (P09958 whole entry, the tested form may be a part): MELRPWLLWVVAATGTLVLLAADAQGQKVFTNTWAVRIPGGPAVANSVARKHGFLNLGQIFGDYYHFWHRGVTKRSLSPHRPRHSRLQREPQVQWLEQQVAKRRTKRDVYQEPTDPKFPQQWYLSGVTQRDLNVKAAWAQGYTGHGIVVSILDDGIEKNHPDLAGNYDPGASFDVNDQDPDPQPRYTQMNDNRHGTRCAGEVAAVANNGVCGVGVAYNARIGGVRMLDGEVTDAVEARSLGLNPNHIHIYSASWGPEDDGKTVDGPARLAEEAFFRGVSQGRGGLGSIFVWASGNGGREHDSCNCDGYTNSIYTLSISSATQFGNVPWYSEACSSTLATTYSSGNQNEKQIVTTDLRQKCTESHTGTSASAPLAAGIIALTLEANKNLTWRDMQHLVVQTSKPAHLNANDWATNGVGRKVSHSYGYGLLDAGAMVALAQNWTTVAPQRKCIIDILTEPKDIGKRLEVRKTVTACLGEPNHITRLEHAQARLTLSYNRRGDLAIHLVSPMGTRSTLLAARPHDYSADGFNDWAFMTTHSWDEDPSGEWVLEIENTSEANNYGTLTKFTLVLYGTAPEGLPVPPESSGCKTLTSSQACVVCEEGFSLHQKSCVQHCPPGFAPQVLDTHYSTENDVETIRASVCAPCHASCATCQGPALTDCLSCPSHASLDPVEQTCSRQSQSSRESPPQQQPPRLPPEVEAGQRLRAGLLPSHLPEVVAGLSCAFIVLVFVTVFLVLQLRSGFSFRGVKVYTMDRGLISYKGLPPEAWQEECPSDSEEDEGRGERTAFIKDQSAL
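Further: purified furin at 1:10 enzyme:substrate in 50 mM HEPES pH 7.5.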

B1: HC1790 (peptide)
chain: CAVEMEECSQAGNASASA
With B1, the “furin cleavage Z-score” value by setting is: (7.5 min) 0.132 (inactive); (15 min) -1.38 (inactive); (30 min) -1.19 (inactive).

B2: HC1921 (peptide)
chain: CATTPCSGNWAGNASASA
B2: the “furin cleavage Z-score” value is, setting by setting: (7.5 min) 0.659 (inactive); (15 min) 0.815 (inactive); (30 min) -0.795 (inactive).

B3: HC1238 (peptide)
chain: CAPVGSQLPCAGNASASA
In the case of B3, the “furin cleavage Z-score” value was 0.473 (inactive) (7.5 min), -1.27 (inactive) (15 min) and 0.372 (inactive) (30 min).

B4: HC183 (peptide)
chain: CAGVRATRKTAGNASASA
Take B4: the “furin cleavage Z-score” value reads like this: (7.5 min) 0.267 (inactive); (15 min) 0.577 (inactive); (30 min) 0.344 (inactive).

B5: HC2424 (peptide)
chain: CAIREVPCHRAGNASASA
Turning to B5, the “furin cleavage Z-score” value was -0.0693 (inactive) (7.5 min), 1.33 (15 min) and 2.41 (30 min).

B6: HC709 (peptide)
chain: CAVIQMYTNVAGNASASA
Consider B6, for which the “furin cleavage Z-score” value (7.5 min) was 0.334 (inactive), the “furin cleavage Z-score” value (15 min) was -0.0874 (inactive) and the “furin cleavage Z-score” value (30 min) was -1.04 (inactive).

B7: FS-2894 (peptide)
chain: CARAYRSSMRAGNASASA
As for B7, the “furin cleavage Z-score” value is, setting by setting: (7.5 min) -1.12 (inactive); (15 min) -1.44 (inactive); (30 min) -1.22 (inactive).

B8: FS-1991 (peptide)
chain: CARAKRAFLPAGNASASA
Turning to B8, the “furin cleavage Z-score” value runs as follows: (7.5 min) 3.35; (15 min) 4.79 (active); (30 min) 6.29 (active).

B9: FS-2637 (peptide)
chain: CARAKRRAIRAGNASASA
As to B9, the “furin cleavage Z-score” value is 10.3 (active) (7.5 min), 11.4 (active) (15 min) and 9.08 (active) (30 min).

B10: FS-2634 (peptide)
chain: CARAKREEKKAGNASASA
As to B10, the “furin cleavage Z-score” value reads like this: (7.5 min) 3.98 (active); (15 min) 2.96; (30 min) 4.64 (active).

B11: FS-2638 (peptide)
chain: CARAKRRWAPAGNASASA
With B11, the “furin cleavage Z-score” value (7.5 min) was 0.9 (inactive), the “furin cleavage Z-score” value (15 min) was 1.95 and the “furin cleavage Z-score” value (30 min) was 0.773 (inactive).

B12: FS-3241 (peptide)
chain: CARAKRTTKRAGNASASA
For B12, the “furin cleavage Z-score” value (7.5 min) was 8.36 (active), the “furin cleavage Z-score” value (15 min) was 10.4 (active) and the “furin cleavage Z-score” value (30 min) was 9.38 (active).

B13: FS-2884 (peptide)
chain: CARAKRPLMVAGNASASA
Turning to B13, the “furin cleavage Z-score” value by setting is: (7.5 min) 0.123 (inactive); (15 min) 1.97; (30 min) -0.869 (inactive).

B14: HC790 (peptide)
chain: CAAATLGFGAAGNASASA
On to B14, for which the “furin cleavage Z-score” value is -0.962 (inactive) (7.5 min), 1.23 (15 min) and 1.13 (30 min).

B15: FS-2902 (peptide)
chain: CARDGRKVTVAGNASASA
For the sequence B15, the “furin cleavage Z-score” value (7.5 min) was -0.804 (inactive), the “furin cleavage Z-score” value (15 min) is -0.377 (inactive) and the “furin cleavage Z-score” value (30 min) was -1.67 (inactive).

B16: FS-2886 (peptide)
chain: CARAKRRGGGAGNASASA
For the sequence B16, the “furin cleavage Z-score” value is 0.374 (inactive) (7.5 min), -1.9 (inactive) (15 min) and 0.196 (inactive) (30 min).

B17: FS-2636 (peptide)
chain: CARAKRKVTRAGNASASA
Take B17: the “furin cleavage Z-score” value (7.5 min) was 3.09, the “furin cleavage Z-score” value (15 min) was 4.94 (active) and the “furin cleavage Z-score” value (30 min) is 4.17 (active).

B18: HC1411 (peptide)
chain: CANLLSVEEAAGNASASA
Regarding B18, the “furin cleavage Z-score” value by setting is: (7.5 min) 1.03; (15 min) -1.37 (inactive); (30 min) 1.04.

B19: FS-2688 (peptide)
chain: CARKGRSQSVAGNASASA
For B19, the “furin cleavage Z-score” value is, setting by setting: (7.5 min) 0.447 (inactive); (15 min) 1.69; (30 min) 2.28.

B20: FS-1902 (peptide)
chain: CARKGRSYGSAGNASASA
B20: the “furin cleavage Z-score” value is, setting by setting: (7.5 min) 2.38; (15 min) 4.19 (active); (30 min) 3.35.

B21: FS-1731 (peptide)
chain: CARKNRSQIVAGNASASA
B21: the “furin cleavage Z-score” value is, setting by setting: (7.5 min) 0.382 (inactive); (15 min) 1.89; (30 min) 1.82.

B22: FS-1960 (peptide)
chain: CARKRRPYGSAGNASASA
Consider B22, for which the “furin cleavage Z-score” value is, setting by setting: (7.5 min) -0.105 (inactive); (15 min) 0.526 (inactive); (30 min) -2 (inactive).

B23: FS-3222 (peptide)
chain: CARKNRSFYAAGNASASA
With B23, the “furin cleavage Z-score” value was -0.489 (inactive) (7.5 min), 0.152 (inactive) (15 min) and -1.6 (inactive) (30 min).

B24: FS-3159 (peptide)
chain: CARKNRSTASAGNASASA
For B24, the “furin cleavage Z-score” value was 4.98 (active) (7.5 min), 6.48 (active) (15 min) and 5.71 (active) (30 min).

B25: HC2177 (peptide)
chain: CAESVTSTWVAGNASASA
As to B25, the “furin cleavage Z-score” value is, setting by setting: (7.5 min) 0.711 (inactive); (15 min) -0.0286 (inactive); (30 min) -0.582 (inactive).

B26: HC527 (peptide)
chain: CASCLWMMLLAGNASASA
Take B26: the “furin cleavage Z-score” value runs as follows: (7.5 min) 0.0621 (inactive); (15 min) -0.464 (inactive); (30 min) 0.433 (inactive).

B27: HC1402 (peptide)
chain: CAHYQDVLKEAGNASASA
Consider B27, for which the “furin cleavage Z-score” value is, setting by setting: (7.5 min) -0.724 (inactive); (15 min) -0.493 (inactive); (30 min) 0.655 (inactive).

B28: HC1422 (peptide)
chain: CAYGAKDVRCAGNASASA
On to B28, for which the “furin cleavage Z-score” value by setting is: (7.5 min) -0.0596 (inactive); (15 min) 0.548 (inactive); (30 min) 0.765 (inactive).

B29: FS-933 (peptide)
chain: CAIRRRTQRCAGNASASA
Take B29: the “furin cleavage Z-score” value was 7.07 (active) (7.5 min), 6.92 (active) (15 min) and 6.54 (active) (30 min).

B30: FS-1543 (peptide)
chain: CALSRRRVRCAGNASASA
On to B30, for which the “furin cleavage Z-score” value was 10.2 (active) (7.5 min), 7.81 (active) (15 min) and 8.22 (active) (30 min).

B31: FS-482 (peptide)
chain: CAQRSRQVRCAGNASASA
B31: the “furin cleavage Z-score” value runs as follows: (7.5 min) 0.775 (inactive); (15 min) 0.292 (inactive); (30 min) 1.12.

B32: FS-34 (peptide)
chain: CAINRRTGRPAGNASASA
Consider B32, for which the “furin cleavage Z-score” value runs as follows: (7.5 min) -0.402 (inactive); (15 min) -1.89 (inactive); (30 min) -1.13 (inactive).

B33: FS-458 (peptide)
chain: CALRERPVRCAGNASASA
With B33, the “furin cleavage Z-score” value (7.5 min) worked out at 2.04, the “furin cleavage Z-score” value (15 min) came out at 2.12 and the “furin cleavage Z-score” value (30 min) is 4.39 (active).

B34: FS-481 (peptide)
chain: CAQRQRSVRCAGNASASA
Take B34: the “furin cleavage Z-score” value (7.5 min) came to 1.64, the “furin cleavage Z-score” value (15 min) is 0.494 (inactive) and the “furin cleavage Z-score” value (30 min) was 0.731 (inactive).

B35: HC1883 (peptide)
chain: CATTPCSASWAGNASASA
As for B35, the “furin cleavage Z-score” value (7.5 min) is -0.499 (inactive), the “furin cleavage Z-score” value (15 min) is 0.682 (inactive) and the “furin cleavage Z-score” value (30 min) is -0.342 (inactive).

B36: HC2036 (peptide)
chain: CAVVGCSMSYAGNASASA
B36: the “furin cleavage Z-score” value was 1.64 (7.5 min), -0.0657 (inactive) (15 min) and 1.23 (30 min).

B37: HC1837 (peptide)
chain: CASTPCSGSWAGNASASA
Take B37: the “furin cleavage Z-score” value is, setting by setting: (7.5 min) -0.691 (inactive); (15 min) -0.464 (inactive); (30 min) -0.623 (inactive).

B38: FS-1765 (peptide)
chain: CARPWKSVALAGNASASA
For the sequence B38, the “furin cleavage Z-score” value was 1.43 (7.5 min), 0.873 (inactive) (15 min) and -0.932 (inactive) (30 min).

B39: FS-2746 (peptide)
chain: CARPRRVIARAGNASASA
For the sequence B39, the “furin cleavage Z-score” value runs as follows: (7.5 min) 0.722 (inactive); (15 min) 0.121 (inactive); (30 min) 1.35.

B40: FS-2501 (peptide)
chain: CARPRRELSLAGNASASA
For the sequence B40, the “furin cleavage Z-score” value was 9.83 (active) (7.5 min), 9.15 (active) (15 min) and 8.79 (active) (30 min).

B41: FS-2769 (peptide)
chain: CARRARAVHDAGNASASA
As to B41, the “furin cleavage Z-score” value was 0.991 (inactive) (7.5 min), 0.269 (inactive) (15 min) and 0.722 (inactive) (30 min).

B42: FS-1772 (peptide)
chain: CARRARSWAEAGNASASA
For the sequence B42, the “furin cleavage Z-score” value was 0.748 (inactive) (7.5 min), 2.17 (15 min) and 4.73 (active) (30 min).

B43: FS-2771 (peptide)
chain: CARRARSSVCAGNASASA
Turning to B43, the “furin cleavage Z-score” value was -0.135 (inactive) (7.5 min), 0.0716 (inactive) (15 min) and 2.53 (30 min).

B44: FS-2504 (peptide)
chain: CARPRRSLALAGNASASA
In the case of B44, the “furin cleavage Z-score” value is 7.93 (active) (7.5 min), 10.2 (active) (15 min) and 8.84 (active) (30 min).

B45: FS-1834 (peptide)
chain: CARRARSPHDAGNASASA
For B45, the “furin cleavage Z-score” value (7.5 min) is 8.36 (active), the “furin cleavage Z-score” value (15 min) is 9.74 (active) and the “furin cleavage Z-score” value (30 min) was 9.02 (active).
